Screening data from PubChem.
HCV inh – blocks hepatitis C virus | 340,000 compounds, 3.4% hits | Huh7.5.1 HCVcc-Cre infection, luciferase reporter, 44 h | AID 651820 | Potency, µM (highest dose often 41.8 µM), without a hit: top-dose activity change, negative = inhibition, hits mostly inhibitors; active = well fitted inhibition curve with a large enough effect; inconclusive = small, poorly fitted or top-dose-only effect, or another doubt; inactive = no such curve, though single readings can be large or run the other way; also: potency is read from the fitted curve at half-maximal effect
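After 44 h co-culture of compound, cells and HCVcc-Cre (~0.5 moi), substrate is added for 15 min at room temperature and luciferase measured over 15 sec. Cells were seeded at 1,000/well and pre-cultured 4 h.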
HCMV inh – blocks human cytomegalovirus replication; 410,000 compounds, 4.5% hits; activity change, negative = inhibition, % at 57.5 µM; AID 1259415; HFF cells, HCMV-luciferase reporter, 72 h; hits give low values; in the data active = activity change below about -60%; inconclusive = no clear call, values can overlap the other calls; inactive = above about -39%
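Compounds were evaluated in HFFs infected with an HCMV luciferase reporter virus (MOI 1 PFU/cell). Luciferase in lysates collected 72 h post infection served as the replication measure.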
Marburg entry inh – inhibitors of Marburg virus binding or cell entry. Marburg virus pseudotyped entry inhibition, cell reporter. 300,000 compounds, 1.8% hits. Potency, µM (doses to about 37.8 µM), for inactives: at the top dose activity change, negative = inhibition, usual class: inhibitors; calls by dose curve; tested in HEK293 cells; also: potency is read from the fitted curve at half-maximal effect
FMDV antiviral – blocks foot and mouth disease virus | FMDV antiviral cell-based qHTS | 410,000 compounds, 1.2% hits | Potency, µM (series often up to 57.9 µM), for inactives: top-dose activity change, negative = inhibition, actives largely listed as inhibitors | AID 1159524; calls by dose curve; tested in HEK293T cells; also: read-out not given here; potency is read from the fitted curve at half-maximal effect; nearly all actives have a fitted effect of over 45% in size
Lassa entry inh – inhibitors of Lassa virus binding or cell entry; 300,000 compounds, 1.2% hits; AID 540256; Lassa virus pseudotype entry inhibition, cell reporter; Potency, µM (doses to about 37.9 µM), for inactives: top-dose activity change, negative = inhibition, actives largely listed as inhibitors; calls by dose curve; tested in HEK293 cells; also: potency is read from the fitted curve at half-maximal effect; nearly all actives have a fitted effect of over 50% in size
Starred values were filed as active, the others as inactive; ? = inconclusive; nt = not tested or not shown; ! = not confirmed by another sample; [ ] = dose if it differs, or a comment. The list is not random: actives were taken first. Their share in the collection is about 7.9%. % is scaled to controls: 0 for no effect and ±100 for the full control effect.

SMILES	HCV inh	HCMV inh	Marburg entry inh	FMDV antiviral	Lassa entry inh
Cc1ccc(C(=O)N2CCN(C3c4cccc5cccc(c45)C3NS(=O)(=O)c3ccccc3)CC2)cc1 (stereo not drawn)	?	-18.0	11.2µM*	-29.8%	12.6µM*
COc1ccc(/C=c2/sc3n(c2=O)C(c2ccccc2OC)C2=C(N=3)c3ccccc3CC2)cc1O (stereo not drawn)	?	-63.8*	23.1µM*	-11.5%	-25.1%
O=C(Nc1ccccn1)c1ccc(-c2ccccc2)cc1	10µM*	-78.3*	1.12µM*	-68.3%	?
CCOc1ccc(/C=C/C(=O)c2ccccc2)cc1OC	10.2%	-1.4	-8.7%	-15.4%	7.5%
COc1ccc(NC(=O)NNS(=O)(=O)c2ccc(OC)c(OC)c2)c(OC)c1	19.4%	nt	-8.8%	-15.7%	-17.8%
COc1ccc(C(=O)O/N=C(\N)c2ccccc2)c(OC)c1	?	-77.7*	1.46µM*	-36.3%	?
CCCOc1ccc(C(=O)Nc2ccc(CN3CCOCC3)cc2)cc1	?	?	?	?	-3.4%
O=C(CSc1n[nH]c(-c2ccccc2)n1)Nc1ccccc1O	nt	23.3	-3.9%	-28.5%	?
O=C(NCc1ccccc1F)C(=O)NCC(c1ccco1)S(=O)(=O)c1cccs1 (stereo not drawn)	nt	7.4	nt	-12.8%	?
CCN(CC(=O)Nc1ccc(NC(C)=O)cc1)C(=O)c1cc(-c2ccccc2)nn1-c1ccccc1	-24.6%	-22.9	-8.8%	-10.4%	-26.4%
COc1ccc(CCn2c(C)cc(C(=O)CSc3nc(N)cc(=O)[nH]3)c2C)cc1	11.2µM*	-95.3*	?	17.8µM*	?
O=C(OCc1c(F)cccc1Cl)c1cc([N+](=O)[O-])ccc1N1CCOCC1	11.2µM*	-23.3	-14.0%[46.1 µM]	-28.7%	-26.8%
COc1ccc(/C=C/C2=CC3(C)CC2(C)C(c2ccc(OC)cc2)CC3=O)cc1 (stereo not drawn)	nt	nt	-12.8%[14.2 µM]	nt	nt
CN(c1ccc(C(=O)Nc2ccc(F)cc2F)cc1)S(=O)(=O)c1ccccc1	?	-32.7	-26.6%	?	11.2µM*
CC(C)OC(=O)[C@H](C)NC(=O)N1CCc2nc(-c3ccccc3)c3c(c2C1)CO[C@@H](C)C3	nt	nt	-2.4%[14.2 µM]	nt	nt
CCCNCC(O)Cn1c2ccccc2n2c(=O)cc(C)c(C#N)c12 (stereo not drawn)	?	-60.9*	?	0.0%	16.3%
COc1ccc(NC(=O)CN(C2CCCCC2)S(C)(=O)=O)cc1Cl	-25.7%	-72.7*	-17.9%	-26.0%	-4.9%
O=[N+]([O-])c1cc2ccccc2c(O)c1O	nt	-100.3*	nt	0.0%	nt
CCOC(=O)c1c(-c2ccc(C)cc2)csc1NC(=O)c1cc(=O)c2cc(C)ccc2o1	nt	29.4	-0.6%[46.1 µM]	-5.3%	-2.3%[46.1 µM]
Cc1cncc(N2CCN(c3ccccn3)CC2)n1	nt	-23.4	nt	6.0%	nt
c1coc(-c2nc3c4c5c(sc4ncn3n2)CCCC5)c1	?	-20.5	?	18.4%	10.6%
Cc1cc(NC(=O)CCl)no1	?	-81.8*	?	?	?
Cc1ccc(S(=O)(=O)N/N=C\c2ccccc2OCc2ccccc2)cc1	?	-74.4*	?	nt	?
Cc1nc(N2CCN(S(=O)(=O)c3ccccc3C#N)CC2)c2c(-c3cccs3)csc2n1	10µM*	-37.6	nt	?	nt
CCOC(=O)C1CCN(C(=O)c2ccc3nc(-c4ccc(OC)cc4)c(-c4ccc(OC)cc4)nc3c2)CC1	25.1µM*	0.0	nt	18.2%	nt
SMILES	HCV inh	HCMV inh	Marburg entry inh	FMDV antiviral	Lassa entry inh
CC(=O)[C@H]1CC[C@H]2[C@@H]3CC=C4C[C@@H](OS(=O)(=O)O)CC[C@]4(C)[C@H]3CC[C@]12C	-0.5%	-71.0*	nt	-19.4%	nt
CCOc1ccc(NC(=O)c2c(C)oc3nc(C)nc(N4CCOCC4)c23)cc1	nt	31.2	nt	-12.9%	-7.6%[46.1 µM]
O=C(c1ccc(Cl)c(S(=O)(=O)Nc2ccc(F)cc2)c1)N1CCN(c2ccccn2)CC1	-1.2%	-18.3	14.6µM*	-4.7%	?
COc1ccc(NS(=O)(=O)c2ccc(NC(=O)c3ccc(CN4CCOCC4)cc3)cc2)cc1	1.41µM*	-88.8*	?	-27.9%	?
Cc1ccc(-n2cnc3c(sc4nc(N5CCOCC5)c5c(c43)CCCC5)c2=O)cc1	?	-35.1	nt	?	nt
CCC1CN(C(=O)N2CCC(C(=O)N3CCN(c4cccc(C)c4C)CC3)CC2)c2ccccc2O1 (stereo not drawn)	nt	-25.9	nt	?	-22.8%[46.1 µM]
Cc1ccc2cc(C#N)c(NCCNC(=S)NCCCN(C)C)nc2c1C	?	-12.3	nt	-21.8%	nt
CCCCc1cc(=O)oc2c(CN(C)C)c(O)ccc12	6.4%	47.8	-32.6%	15.4%	-0.9%
C/C=C(/C)C(=O)O[C@H]1C(C)=C2[C@H]([C@@H]1OC(=O)CCCCCCC)[C@@](C)(OC(C)=O)C[C@H](OC(=O)CCC)[C@@]1(O)[C@H]2OC(=O)[C@@]1(C)O	nt	nt	0.146µM*	1.4%[39.8 µM]	0.326µM*
CCCc1cc(=O)[nH]c(SCC(=O)c2cc(C)n(CCOC)c2C)n1	1.7%	48.4	9.9%	11.0%	5.5%
Cc1ccnc(NC(=O)c2cccc(S(=O)(=O)N3CCN(c4ccccc4)CC3)c2)c1	?	25.0	?	?	5.01µM*
CC(C)(C)c1ccc(-c2noc(CCC(=O)Nc3cccc(Cl)c3)n2)cc1	nt	-89.4*	?	-65.0%	-21.6%[46.1 µM]
C/C(=N\NC(=O)c1ccc(Cl)c(Cl)c1)c1ccccn1	0.562µM*	-99.5*	?	15.3%	5.62µM*
Cc1cc(=O)oc2cc(Oc3ccc([N+](=O)[O-])cc3[N+](=O)[O-])ccc12	?	3.5	?	35.5µM*	-25.5%
CC(=O)c1cccc(NC(=O)COc2ccc3oc(=O)cc(C)c3c2)c1	15.8µM*	9.8	nt	?	nt
COC(=O)c1ccc(S(=O)(=O)N2CCCN(Cc3ccc(F)cc3)CC2)n1C	11.2µM*	-64.2*	nt	?	nt
COc1ccc2nc(NC(=O)c3cccc(-c4cc5ccccc5oc4=O)c3)sc2c1	11.2µM*	1.3	?	-16.8%	?
O=C(CSc1nc(-c2ccccc2)c(-c2ccccc2)[nH]1)Nc1ccc2c(c1)OCO2	?	-68.4*	?	-18.2%	?
c1ccc(-c2nc3ccccc3[nH]2)cc1	-25.7%	73.4	nt	34.3%	nt
CNc1c2cccc(C)c2nc2c(C(=O)NCCN(C)C)cccc12	1.41µM*	-100.0*	?	?	?
Cc1cccc(-c2nnn3c2nc(NCc2ccccc2)c2ccccc23)c1	nt	27.9	?	6.0%	7.1%[46.1 µM]
COc1ccc(Cl)cc1NC(=O)c1nnn(CC(=O)Nc2cc(C)cc(C)c2)c1N	0.5%	?	nt	-1.8%	nt
O=C(c1nn2c(C(F)(F)F)cc(-c3ccccc3)nc2c1Cl)N1CCN2CCCC2C1 (stereo not drawn)	11.2µM*	-61.3*	?	-2.4%	-17.3%[46.1 µM]
